Experimental data from the supplement of paper PMC13380429.

System: Vero E6 infected with SARS-CoV-2
Assay: inhibition of SARS-CoV-2 cytopathic effect; higher = more antiviral protection, active = above 15
Conditions: 48 h

Measured: inhibition of SARS-CoV-2 cytopathic effect

Nc1nnc(-c2cccc(Cl)c2Cl)c(N)n1 [lamotrigine]
inactive: 1 nM -2.3% | 8.33 nM -2.08% | 100 nM -1.73% | 833.33 nM -0.07% | 10000 nM 0.08%

CC(C)[N+](C)(CCC(C(N)=O)(c1ccccc1)c1ccccc1)C(C)C [isopropamide-iodide]
inactive: 1 nM 1.15% | 8.33 nM 1.26% | 100 nM 2.29% | 833.33 nM 1.52% | 10000 nM 1.2%

CC(C)[C@H]1[C@@H]2CC[C@@H](C2)[C@@H]1N
inactive: 1 nM 0.17% | 8.33 nM 2.01% | 100 nM 5.77% | 833.33 nM 6.62% | 10000 nM 4.27%

COc1cc2nc(N3CCN(C(=O)C4CCCO4)CC3)nc(N)c2cc1OC (stereo not given) [terazosin]
inactive: 1 nM 1.36% | 8.33 nM -0.59% | 100 nM -1.51% | 833.33 nM -0.05% | 10000 nM 1.35%

CCc1ccc(/C=C/C(=O)Nc2ccc(C(C)=O)cc2)o1 [heclin]
inactive: 1 nM -2.06% | 8.33 nM -1.28% | 100 nM -7.85% | 833.33 nM -6.86% | 10000 nM -5.66%

O=C(NO)c1cnc(N2CCN(S(=O)(=O)c3ccc4ccccc4c3)CC2)nc1
inactive: 1 nM 1.24% | 8.33 nM 2.59% | 100 nM 2.04% | 833.33 nM -16.4% | 10000 nM -22.6%

NC/C(=C/F)CCc1ccc(F)cc1 [mofegiline]
inactive: 1 nM 3.65% | 8.33 nM 2.09% | 100 nM 1.29% | 833.33 nM -1.58% | 10000 nM -3.87%

Cc1c(C(=O)NCCCO)cnn1-c1nc(-c2cccc(C(F)(F)F)c2)cs1
inactive: 1 nM 2.55% | 8.33 nM 3.83% | 100 nM 3.4% | 833.33 nM 5.36% | 10000 nM -0.86%

COc1ccc(F)c(F)c1C(=O)c1cnc(NC2CCN(S(C)(=O)=O)CC2)nc1N
inactive: 1 nM -1.93% | 8.33 nM -3.14% | 100 nM -5.01% | 833.33 nM 6.41% | 10000 nM -11.5%

Cn1c(COc2ccc(CC3SC(=O)NC3=O)cc2)nc2ccccc2c1=O (stereo not given) [balaglitazone]
inactive: 1 nM -1.69% | 8.33 nM -0.56% | 100 nM -0.1% | 833.33 nM -2.45% | 10000 nM -7.04%

O=C(O)c1ccc2c(c1)nc(Nc1cccc(Cl)c1)c1ccncc12
inactive: 1 nM -2.63% | 8.33 nM 0.18% | 100 nM -2.24% | 833.33 nM 0.52% | 10000 nM -1.33%

CC(C)(C)C1CCc2c(sc(NC(=O)c3ccco3)c2C(=O)O)C1 (stereo not given)
inactive: 1 nM 0.37% | 8.33 nM 3.15% | 100 nM 1.01% | 833.33 nM 0.8% | 10000 nM -2.29%

CC(C)SC(=N)N [S-isopropylisothiourea]
inactive: 1 nM 1.63% | 8.33 nM 0.91% | 100 nM 3.8% | 833.33 nM 0.88% | 10000 nM 2.04%

C[C@H]1CO[C@@H]2Cn3cc(C(=O)NCc4ccc(F)cc4F)c(=O)c(O)c3C(=O)N12
inactive: 1 nM 0% | 8.33 nM 1.03% | 100 nM 1.79% | 833.33 nM 1.33% | 10000 nM -0.84%

N#Cc1cccc(-c2c[nH]c3ncnc(N4CCOCC4)c23)c1
inactive: 1 nM -1.16% | 8.33 nM -0.52% | 100 nM -2.71% | 833.33 nM -0.07% | 10000 nM -2.14%

COc1ccc(CCN)cc1OC [homoveratrylamine]
inactive: 1 nM 0.49% | 8.33 nM 7.09% | 100 nM 12.7% | 833.33 nM 5.43% | 10000 nM 11.1%

COc1cc(O)c(C(=O)c2ccccc2)cc1S(=O)(=O)O [sulisobenzone]
inactive: 1 nM 1.82% | 8.33 nM 1.76% | 100 nM -0.05% | 833.33 nM -2.93% | 10000 nM 1.98%

O=C(c1ccc(F)cc1)C1CCN(CCn2c(=O)[nH]c3ccccc3c2=O)CC1 [ketanserin]
inactive: 1 nM 1.58% | 8.33 nM -0.51% | 100 nM -0.25% | 833.33 nM 2% | 10000 nM -1.33%

Cc1c(F)cc(C(=O)NC2CC2)cc1-c1ccc(C(=O)NCC(C)(C)C)cn1 [losmapimod]
inactive: 1 nM 1.3% | 8.33 nM 0.27% | 100 nM -1.7% | 833.33 nM -4.24% | 10000 nM -5.03%

CO[C@@H]1[C@@H](O[C@@H]2O[C@H](C)[C@@H](O[C@H]3C[C@@](C)(O)[C@@H](OC(=O)CC(C)C)[C@H](C)O3)[C@H](N(C)C)[C@H]2O)[C@@H](CC=O)C[C@@H](C)[C@@H](O)/C=C/C=C/C[C@@H](C)OC(=O)C[C@H]1OC(C)=O [josamycin]
inactive: 1 nM 2.65% | 8.33 nM 0.07% | 100 nM -2.91% | 833.33 nM -1.73% | 10000 nM -7.02%
